The results in this text go back to ChEMBL document CHEMBL3988442, “University of Dundee, Small-Polar-MMV Screening Library” (2021).

For some of these results: Results with a measured potency or affinity are listed apart.

What all share (parameters): scale not given: direction of the effect not stated beside the values
Assay [1] has as its target Protein translocase subunit SecA (Escherichia coli (strain K12)) (UniProt P10408). Description: Assay to Identify E. coli SecA ATPase Inhibitors. Type of assay: functional. Particulars: 30 µM.
For assay [2], the target named is T1, Ubiquitin-activating enzyme e1, putative (Leishmania donovani (strain BPK282A1)) (UniProt E9BSI1).
T1 sequence (whole entry): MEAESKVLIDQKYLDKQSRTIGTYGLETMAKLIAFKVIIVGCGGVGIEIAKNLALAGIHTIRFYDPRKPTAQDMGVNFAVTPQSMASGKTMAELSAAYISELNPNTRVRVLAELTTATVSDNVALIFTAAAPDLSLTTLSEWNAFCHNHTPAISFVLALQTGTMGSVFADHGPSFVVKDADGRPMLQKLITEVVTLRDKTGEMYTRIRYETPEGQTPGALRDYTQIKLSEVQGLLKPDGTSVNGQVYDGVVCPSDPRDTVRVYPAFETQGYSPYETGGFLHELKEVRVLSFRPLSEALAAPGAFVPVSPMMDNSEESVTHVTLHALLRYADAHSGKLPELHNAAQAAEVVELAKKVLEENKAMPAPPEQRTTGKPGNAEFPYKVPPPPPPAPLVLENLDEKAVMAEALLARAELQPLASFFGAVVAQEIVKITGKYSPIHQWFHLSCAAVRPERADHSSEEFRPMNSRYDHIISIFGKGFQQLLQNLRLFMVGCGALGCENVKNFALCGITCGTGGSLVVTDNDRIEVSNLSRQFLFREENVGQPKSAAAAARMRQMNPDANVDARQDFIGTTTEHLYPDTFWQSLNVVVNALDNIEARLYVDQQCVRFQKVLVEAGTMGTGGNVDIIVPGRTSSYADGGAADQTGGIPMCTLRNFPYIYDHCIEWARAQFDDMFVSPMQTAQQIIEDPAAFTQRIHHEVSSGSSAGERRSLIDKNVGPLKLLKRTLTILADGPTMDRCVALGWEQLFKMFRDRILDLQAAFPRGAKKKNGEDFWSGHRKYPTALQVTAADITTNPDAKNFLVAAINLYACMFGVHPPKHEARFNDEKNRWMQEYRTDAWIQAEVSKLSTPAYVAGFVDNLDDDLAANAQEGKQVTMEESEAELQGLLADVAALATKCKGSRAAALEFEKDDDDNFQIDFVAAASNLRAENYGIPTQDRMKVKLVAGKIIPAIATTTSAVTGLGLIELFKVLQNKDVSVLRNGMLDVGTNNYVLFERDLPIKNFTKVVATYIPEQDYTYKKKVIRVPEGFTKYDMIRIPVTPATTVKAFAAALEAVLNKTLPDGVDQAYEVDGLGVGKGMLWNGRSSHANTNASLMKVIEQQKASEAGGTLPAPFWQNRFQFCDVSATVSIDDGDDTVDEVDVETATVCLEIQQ
Briefly: Leishmania donovani Ubiquitin Activating Enzyme (LdE1). Type of assay: functional. Particulars: 30 µM.

Assay [3] has as its target AMP-activated protein kinase, AMPK (Homo sapiens) (UniProt P54646+O43741+P54619+Q9UGJ0+Q9Y478+Q13131+Q9UGI9). Briefly: AMP-dependent Kinase enzyme assay. An in vitro enzyme assay that detects ADP turnover that is directly proportional to AMPK activity. This uses naive AMPK that is activated during the assay with MK-8722. Type of assay: functional. The note with it: 30 µM.

In assay [4] the target is Sialic acid-binding Ig-like lectin 9 (Homo sapiens) (UniProt Q9Y336). Briefly: Hs-Siglec9 ALPHAscreen SOP 20170721. The note with it: 10 µM. (Bead proximity is the source of the signal in Alpha formats.)
The subject of a further assay is Trypanosoma cruzi. Briefly: Trypanosoma cruzi phosphomannomutase and mannose-1-phosphate guanylyltransferase assay. The assay is classed as functional. The note with it: 10 µM.
In assay [5] the target is T2, Arginase-2, mitochondrial (Homo sapiens) (UniProt P78540).
T2 sequence (whole entry): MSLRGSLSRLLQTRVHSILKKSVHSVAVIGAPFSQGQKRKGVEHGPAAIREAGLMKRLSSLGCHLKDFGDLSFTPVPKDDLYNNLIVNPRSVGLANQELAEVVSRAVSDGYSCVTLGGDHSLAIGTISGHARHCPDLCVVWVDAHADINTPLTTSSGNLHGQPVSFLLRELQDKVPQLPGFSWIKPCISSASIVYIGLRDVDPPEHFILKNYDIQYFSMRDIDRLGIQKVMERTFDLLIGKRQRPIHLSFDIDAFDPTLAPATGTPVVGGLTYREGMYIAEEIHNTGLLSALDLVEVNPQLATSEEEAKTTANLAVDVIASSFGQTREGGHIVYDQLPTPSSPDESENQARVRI
Description: in vitro enzyme assay to detect the production of urea directly proportional to the activity of Arginase II. Further: in the data most compounds retested in dose-response had high values. Particulars: 33.3 µM. The assay is classed as functional.

The target of assay [6] is T3, Proteasome subunit beta (Trypanosoma cruzi) (UniProt O96673).
T3 sequence (whole entry): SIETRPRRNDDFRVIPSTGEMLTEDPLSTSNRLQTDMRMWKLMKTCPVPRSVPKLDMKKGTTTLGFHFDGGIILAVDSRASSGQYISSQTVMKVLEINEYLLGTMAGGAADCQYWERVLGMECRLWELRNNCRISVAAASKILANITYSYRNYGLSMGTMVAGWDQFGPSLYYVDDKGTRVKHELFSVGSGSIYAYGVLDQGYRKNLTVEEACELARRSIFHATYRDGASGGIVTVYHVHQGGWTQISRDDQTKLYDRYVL
Description: Trypanosoma cruzi proteasome chymotrypsin-like activity (TcProtChymo) assay. Further: in the data most compounds retested in dose-response had high values. Type of assay: functional. The note with it: 9.37 µM.

Another assay is filed under the species Homo sapiens. Briefly: To identify inhibition of the IFN signalling (Jak-Stat) pathway via expression of an eGFP reporter gene under the control of an IFN-stimulated response element (ISRE) containing MxA promoter. The note with it: 30 µM. Type of assay: functional. On the technique in general: A reporter such as luciferase makes a cellular process visible.

For assay [7], the target named is T4, Tyrosyl-tRNA synthetase, putative (Trypanosoma cruzi (strain CL Brener)) (UniProt Q4DSP6).
T4 sequence (whole entry): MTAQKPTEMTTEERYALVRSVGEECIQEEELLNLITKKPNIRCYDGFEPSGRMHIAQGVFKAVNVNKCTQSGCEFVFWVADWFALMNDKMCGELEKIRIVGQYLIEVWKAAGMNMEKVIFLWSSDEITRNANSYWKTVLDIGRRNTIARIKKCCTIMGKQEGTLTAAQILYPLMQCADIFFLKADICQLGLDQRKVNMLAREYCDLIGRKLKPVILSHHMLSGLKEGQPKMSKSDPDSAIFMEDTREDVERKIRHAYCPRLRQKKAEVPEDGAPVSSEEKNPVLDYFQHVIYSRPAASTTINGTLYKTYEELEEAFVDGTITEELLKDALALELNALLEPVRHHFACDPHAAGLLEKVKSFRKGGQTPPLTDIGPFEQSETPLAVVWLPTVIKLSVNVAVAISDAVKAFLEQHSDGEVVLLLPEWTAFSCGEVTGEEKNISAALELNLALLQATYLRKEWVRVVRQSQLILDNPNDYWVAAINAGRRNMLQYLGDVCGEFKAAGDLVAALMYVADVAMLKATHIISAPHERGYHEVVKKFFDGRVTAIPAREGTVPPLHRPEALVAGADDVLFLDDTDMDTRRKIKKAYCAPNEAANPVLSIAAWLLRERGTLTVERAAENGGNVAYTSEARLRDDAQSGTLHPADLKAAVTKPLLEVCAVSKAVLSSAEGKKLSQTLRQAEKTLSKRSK
Description: Trypanosoma cruzi tyrosyl tRNA synthetase (TcYRS) _High Tyrosine SOP. Further: in the data most compounds retested in dose-response had high values. Type of assay: functional. The note with it: 30 µM.

Assay [8] addresses T4, Tyrosyl-tRNA synthetase, putative (Trypanosoma cruzi (strain CL Brener)). Description: Trypanosoma cruzi tyrosyl tRNA synthetase (TcYRS) SOP. Type of assay: functional. Particulars: 30 µM.
The target in assay [9] is Chromo domain-containing protein 1 (Saccharomyces cerevisiae (strain ATCC 204508 / S288c) (Baker's yeast)) (UniProt P32657). Briefly: ScCHD-1 Enzyme Inhibition Assay. Further: in the data most compounds retested in dose-response had high values. Particulars: 30 µM. The assay is classed as functional.
Chain of Chromo domain-containing protein 1 (Saccharomyces cerevisiae (strain ATCC 204508 / S288c) (Baker's yeast)) (P32657 whole entry, the tested form may be a part): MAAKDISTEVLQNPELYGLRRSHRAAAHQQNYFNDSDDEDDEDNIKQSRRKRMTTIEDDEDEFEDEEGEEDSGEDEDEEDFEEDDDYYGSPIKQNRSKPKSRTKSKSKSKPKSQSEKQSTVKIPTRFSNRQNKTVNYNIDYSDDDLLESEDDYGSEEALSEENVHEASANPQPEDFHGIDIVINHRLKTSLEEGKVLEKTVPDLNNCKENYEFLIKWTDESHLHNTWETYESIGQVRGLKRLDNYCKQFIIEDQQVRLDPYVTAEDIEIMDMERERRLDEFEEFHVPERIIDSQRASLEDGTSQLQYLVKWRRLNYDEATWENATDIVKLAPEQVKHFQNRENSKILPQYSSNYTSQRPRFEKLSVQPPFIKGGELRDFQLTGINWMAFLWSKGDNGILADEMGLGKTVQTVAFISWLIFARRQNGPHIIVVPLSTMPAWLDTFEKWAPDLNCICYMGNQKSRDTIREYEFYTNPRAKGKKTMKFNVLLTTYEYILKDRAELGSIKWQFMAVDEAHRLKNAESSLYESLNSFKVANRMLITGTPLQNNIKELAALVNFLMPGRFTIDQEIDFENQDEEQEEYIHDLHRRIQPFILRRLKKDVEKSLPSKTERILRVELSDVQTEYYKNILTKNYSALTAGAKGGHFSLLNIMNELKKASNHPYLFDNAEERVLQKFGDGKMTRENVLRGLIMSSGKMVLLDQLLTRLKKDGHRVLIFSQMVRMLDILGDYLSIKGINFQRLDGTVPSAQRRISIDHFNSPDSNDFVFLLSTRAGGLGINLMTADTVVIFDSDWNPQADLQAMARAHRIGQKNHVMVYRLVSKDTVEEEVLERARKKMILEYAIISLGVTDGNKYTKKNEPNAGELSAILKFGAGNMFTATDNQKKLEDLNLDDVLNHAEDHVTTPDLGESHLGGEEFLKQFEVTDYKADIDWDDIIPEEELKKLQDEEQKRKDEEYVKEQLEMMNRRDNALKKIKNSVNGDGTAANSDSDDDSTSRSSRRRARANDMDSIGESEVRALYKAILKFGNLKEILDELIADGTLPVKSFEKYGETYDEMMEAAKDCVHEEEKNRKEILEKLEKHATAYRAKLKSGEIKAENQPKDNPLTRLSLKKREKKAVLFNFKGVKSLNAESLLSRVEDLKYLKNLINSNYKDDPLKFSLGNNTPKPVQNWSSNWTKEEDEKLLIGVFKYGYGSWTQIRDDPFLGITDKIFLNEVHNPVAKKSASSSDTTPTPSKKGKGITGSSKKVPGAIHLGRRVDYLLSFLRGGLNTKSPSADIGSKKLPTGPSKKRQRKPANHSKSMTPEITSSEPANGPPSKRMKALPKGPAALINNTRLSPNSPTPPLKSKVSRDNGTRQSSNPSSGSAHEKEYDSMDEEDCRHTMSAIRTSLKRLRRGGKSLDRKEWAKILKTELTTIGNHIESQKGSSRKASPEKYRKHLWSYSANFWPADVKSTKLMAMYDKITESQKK

Chain of Protein translocase subunit SecA (Escherichia coli (strain K12)) (P10408 whole entry): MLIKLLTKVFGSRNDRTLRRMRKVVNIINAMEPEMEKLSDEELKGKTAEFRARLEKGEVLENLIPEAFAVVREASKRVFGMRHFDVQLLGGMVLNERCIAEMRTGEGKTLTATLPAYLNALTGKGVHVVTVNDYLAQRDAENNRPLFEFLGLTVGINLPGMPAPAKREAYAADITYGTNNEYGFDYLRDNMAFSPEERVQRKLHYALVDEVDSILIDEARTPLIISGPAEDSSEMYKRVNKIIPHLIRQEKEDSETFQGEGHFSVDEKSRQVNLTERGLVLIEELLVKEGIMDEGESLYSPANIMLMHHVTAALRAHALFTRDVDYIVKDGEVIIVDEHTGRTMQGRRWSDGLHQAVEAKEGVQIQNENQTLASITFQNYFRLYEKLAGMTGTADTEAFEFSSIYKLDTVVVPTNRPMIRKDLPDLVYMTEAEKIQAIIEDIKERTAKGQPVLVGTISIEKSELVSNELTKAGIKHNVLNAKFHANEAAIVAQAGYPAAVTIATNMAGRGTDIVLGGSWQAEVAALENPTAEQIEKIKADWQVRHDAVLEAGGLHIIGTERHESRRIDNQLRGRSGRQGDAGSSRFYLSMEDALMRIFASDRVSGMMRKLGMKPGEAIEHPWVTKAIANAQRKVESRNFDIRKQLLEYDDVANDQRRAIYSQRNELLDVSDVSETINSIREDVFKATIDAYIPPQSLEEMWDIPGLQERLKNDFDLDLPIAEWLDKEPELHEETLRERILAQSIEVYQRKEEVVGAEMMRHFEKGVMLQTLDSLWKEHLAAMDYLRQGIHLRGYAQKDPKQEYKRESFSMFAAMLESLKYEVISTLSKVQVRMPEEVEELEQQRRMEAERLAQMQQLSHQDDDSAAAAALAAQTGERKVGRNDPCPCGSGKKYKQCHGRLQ
Chain of Sialic acid-binding Ig-like lectin 9 (Homo sapiens) (Q9Y336 whole entry): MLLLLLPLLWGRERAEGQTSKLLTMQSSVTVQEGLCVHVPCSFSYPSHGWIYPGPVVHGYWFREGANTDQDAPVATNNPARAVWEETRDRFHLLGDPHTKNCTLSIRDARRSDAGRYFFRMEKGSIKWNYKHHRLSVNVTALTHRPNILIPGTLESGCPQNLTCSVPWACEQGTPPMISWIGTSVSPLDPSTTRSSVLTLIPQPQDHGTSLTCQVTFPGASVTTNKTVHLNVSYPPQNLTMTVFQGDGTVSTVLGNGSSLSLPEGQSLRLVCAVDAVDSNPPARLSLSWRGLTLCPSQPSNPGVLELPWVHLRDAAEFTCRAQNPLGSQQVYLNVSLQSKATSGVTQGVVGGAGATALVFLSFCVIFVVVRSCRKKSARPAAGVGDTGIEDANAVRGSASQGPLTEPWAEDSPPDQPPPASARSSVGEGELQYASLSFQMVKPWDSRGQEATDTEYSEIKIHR

On to `COCC1COCCC12CCN(C(=O)CCOc1ccccc1)CC2` (stereo not drawn), for which the Percent Effect is -3.35% in [1]; 2.7% in [2]; 0.684% in assay [3]; -3.94% in assay [4]; 8.2% with Trypanosoma cruzi; -2.5% in assay [5]. The Percent Effect in [6] was 6%; in the assay filed under Homo sapiens, -0.428%; in assay [7] it was 8.91%; in [8], 6.1%; in assay [9], 1.14%.

With `CCc1nc(CN2CCCC(NCc3ccc(C(N)=O)cc3)C2)no1` (stereo not drawn), the Percent Effect in [1] was -4.14%; in [2], 2.53%; in assay [3], -1.56%; in assay [4], 9.52%; with Trypanosoma cruzi, 2.93%; in [5], 1.14%. In addition, the Percent Effect was -0.246% in assay [6]; 12.3% in the assay filed under Homo sapiens; -0.493% in [7]; 1.27% in [8]; -2.88% in assay [9].

Consider `CC(O)CN1CCN(C(=O)c2ccc(Br)o2)CC1` (stereo not drawn), for which the Percent Effect in [1] was -4.28%; in assay [2] it was 15.8%; in assay [3], 17.9%; in assay [4], -7.51%; in the assay with Trypanosoma cruzi, -3.57%; in [5] it was 3.45%. Besides, the Percent Effect in assay [6] is 8.69%; in the assay filed under Homo sapiens it was 22.7%; in assay [7], 4.41%; in assay [8], 9.76%; in assay [9], -12.7%.

Regarding `CC(C)(C)c1noc(CN2CCN(C(=O)c3cccs3)CC2)n1`, the Percent Effect in assay [1] is -2.39%; in assay [2], 10.4%; in [3] it was 4.2%; in [4], -5.86%; with Trypanosoma cruzi, -4.68%; in assay [5], 4.27%. The Percent Effect in assay [6] is 10.3%; in the assay filed under Homo sapiens, 19.4%; in [7], 7.77%; in assay [8], 14.6%; in assay [9], -7.8%.

Regarding `Cc1noc(C(C)C)c1C(=O)N1CCCN(Cc2cscn2)CC1`, the Percent Effect in assay [1] was -4.04%; in [2] it was 18.2%; in assay [3] it was -1.96%; in assay [4], -7.63%; in the assay with Trypanosoma cruzi, 2.25%; in assay [5], -0.632%. Moreover, the Percent Effect in assay [6] is 15.6%; in the assay filed under Homo sapiens it was 0.184%; in [7], 7.62%; in assay [8], 21.2%; in assay [9], -23.9%.

For `O=C(c1cnc(-c2ccco2)s1)N1CCCC1Cn1cccn1` (stereo not drawn), the Percent Effect in assay [1] was -4.62%; in assay [2], 3.8%; in assay [3] it was 8.45%; in assay [4], 0.321%; in the assay with Trypanosoma cruzi it was 2.97%; in [5], 1.5%. Also, the Percent Effect was 9.09% in [6]; 13% in the assay filed under Homo sapiens; 7.29% in assay [7]; 5.06% in assay [8]; 0.437% in assay [9].

On to `COCc1noc(C2(c3ccc(Br)cc3)CCOCC2)n1`, for which the Percent Effect in assay [1] is -2.85%; in assay [2], -2.7%; in assay [3], 1.95%; in assay [4], -4.39%; in the assay on Trypanosoma cruzi, -6.95%; in [5], 1.91%. Also, the Percent Effect was 9.83% in assay [6]; 4.48% in the assay listed under Homo sapiens; -1.59% in assay [7]; 4.88% in [8]; -3.06% in [9].

For the compound `CN(C)CC(=O)N1C[C@@H]2CC[C@H](Oc3ccccc3Cl)[C@@H]2C1`, the Percent Effect is -5.55% in assay [1]; -4.05% in assay [2]; 9.46% in [3]; 5.31% in assay [4]; -2.17% with Trypanosoma cruzi; -3.48% in assay [5]. Further, the Percent Effect in assay [6] was -2.5%; in the assay filed under Homo sapiens, 6.65%; in assay [7] it was -1.07%; in assay [8] it was 3.9%; in assay [9] it was 9.09%.
